Source: PubChem BioAssay (National Center for Advancing Translational Sciences (NCATS))
Most compounds without a hit are left out; they make up all but 11% or so of the library.
BAZ2B inh: blocks human BAZ2B; Potency, µM (top dose mostly 114 µM), for the others: at the highest dose activity change, negative = inhibition, usual class: inhibitors; actives 4.4% (n = 360,000); Q9UIF8; AlphaScreen BAZ2B-H3K14Ac peptide displacement; further: on the % scale 0 is the no-effect control and ±100 the full control effect; nearly all actives have a fitted effect of over 60% in size
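Protein-peptide AlphaScreen: BAZ2B 50 nM, b-H3K14Ac 50 nM, 1x PBS pH 7.4 + 0.01% Tween-20. Preincubation 30 min RT; cpd 30 min RT (top 110 uM); beads 20 min RT, light-protected.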
HP1b chromo inh: blocks HP1-beta chromodomain binding to methylated histone tails; AlphaScreen HP1-beta / biotin-H3K9me3 peptide binding; Potency, µM (series often up to 114 µM), without a hit: at the highest dose activity change, negative = inhibition, usual class: inhibitors; actives 0.56% (n = 390,000); further: nearly all actives have a fitted effect of over 70% in size
Target sequence (P83916 whole entry, looked up): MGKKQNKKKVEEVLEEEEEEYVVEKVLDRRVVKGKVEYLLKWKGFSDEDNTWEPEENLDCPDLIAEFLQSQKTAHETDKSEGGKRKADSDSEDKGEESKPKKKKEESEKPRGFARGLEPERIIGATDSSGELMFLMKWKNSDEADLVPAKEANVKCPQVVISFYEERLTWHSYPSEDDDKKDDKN
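AlphaScreen: HP1-beta (50 nM) preformed 30 min with biotin-H3(1-18)K9me3 peptide (50 nM) in PBS pH 7.4, 0.01% Tween-20. Compound added for 30 min at RT, then streptavidin donor/nickel chelate acceptor beads (10 ug/mL) for 30 min.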
L3MBTL1 block: blocks human L3MBTL1. Q9Y468. AlphaScreen L3MBTL1–H3K9me1 peptide binding. Potency, µM (series often up to 57.1 µM), for inactives: at the top dose activity, negative = inhibition, most hits filed as inhibitors. actives 0.66% (n = 230,000). AID 485360; further: on the % scale 0 is the no-effect control and ±100 the full control effect; nearly all actives have a fitted effect of over 60% in size
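Displacement of a biotinylated histone H3(1-15) peptide monomethylated at Lys9 (75 nM) from L3MBTL1 (50 nM) was measured by AlphaScreen after a 30 min room-temperature compound incubation; cefsulodin titration served as intraplate control.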
G9a block: G9a (human) methyltransferase inhibition. Q96KQ7. G9a H3K9 monomethylation, AlphaScreen, 2 h. Potency, µM (highest dose often 102 µM), without a hit: top-dose activity, negative = inhibition, most hits filed as inhibitors. actives 8.8% (n = 350,000); further: on the % scale 0 is the no-effect control and ±100 the full control effect; nearly all actives have a fitted effect of over 75% in size
Target sequence (Q96KQ7 913-1193 limits assumed): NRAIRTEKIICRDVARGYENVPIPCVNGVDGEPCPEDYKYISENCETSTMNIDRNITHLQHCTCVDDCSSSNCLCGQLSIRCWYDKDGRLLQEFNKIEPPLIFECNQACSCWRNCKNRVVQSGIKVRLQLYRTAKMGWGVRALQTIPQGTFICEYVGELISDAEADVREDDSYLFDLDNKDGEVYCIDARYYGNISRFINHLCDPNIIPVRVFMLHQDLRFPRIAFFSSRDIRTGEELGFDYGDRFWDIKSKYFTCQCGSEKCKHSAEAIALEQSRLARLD
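Step 1: enzyme (final 20 nM) with compound, 15 min RT. Step 2: substrate peptide 500 nM and SAM 20 uM, 2 h RT. Step 3: anti-H3K9me1 antibody and AlphaScreen beads, 10 min, then plate read.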
JMJD2A Tudor: blocks the human JMJD2A Tudor domain | AlphaScreen JMJD2A-Tudor / H3K4me3 peptide binding | Potency, µM (top dose mostly 114 µM), for inactives: at the top dose activity change, negative = inhibition, usual class: inhibitors | AID 504339 | actives 4.4% (n = 390,000) | O75164; further: on the % scale 0 is the no-effect control and ±100 the full control effect; nearly all actives have a fitted effect of over 50% in size
The depositor's hits bear a star; ? = inconclusive; nt = not tested or not shown; ! = a repeat was not active; [ ] = remark or other dose. The call rests on the fitted dose curve; in most records, active means well fitted inhibition curve with a large enough effect; inconclusive means small, poorly fitted or top-dose-only effect; inactive means no such curve, though single readings can be large or run the other way. Potency means the concentration at half of the fitted maximal effect.

SMILES	BAZ2B inh	HP1b chromo inh	L3MBTL1 block	G9a block	JMJD2A Tudor
c1ccc2c(CCNC3CCCCC3)c[nH]c2c1	?	79.4µM*	-20.0%	12.6µM*	31.6µM*
CCCC1=Nc2cc(C(=O)NCCCN(CC)CC)ccc2Sc2ccccc21	-27.6%	13.2%	nt	-26.5%[59 µM]	-29.8%
COc1cc(CN=Cc2c(O)n(Cc3ccccc3)c(=S)[nH]c2=O)cc(OC)c1	-8.4%	33.7%	-1.9%	nt	-1.1%
CC12CCCCC1(O)[N+](=O)C1=C(CCCC1)N2[O-] (stereo unspecified)	?	23.8%	-20.0%	?	-11.0%[57.1 µM]
CC(=O)C1CCC2C3CCC4CC(O)CCC4(C)C3CC(O)C12C (stereo unspecified)	nt	nt	nt	-45.2%[2.33 µM]	nt
CCOc1ccc(N2C(=O)NC(=O)/C(=C\c3ccc(N4CCCCC4)o3)C2=O)cc1	-6.9%	-4.2%	8.5%	44.7µM*	-14.3%
CC(C)(C)c1ccc(OCC(=O)Nc2ccc(Cl)cc2C(=O)c2ccccc2)cc1	-4.1%	23.3%	nt	-27.2%[59 µM]	-8.8%
CCN(CC(=O)Nc1ccccc1C(F)(F)F)C(=O)Cn1c(=O)cnc2ccccc21	0.6%	0.0%	3.0%	?	-16.7%
CCOC(=O)c1ccccc1NC(=O)N(Cc1ccc(CC)cc1)Cc1cn[nH]c1-c1ccc(OC)cc1	25.8%	64.2%	nt	8.0%[59 µM]	16.6%
Cc1ccc(S(=O)(=O)N(CC(=O)NCCSc2ccc(Cl)cc2)c2ccccc2C)cc1	-17.4%	51.9%	nt	14.2%[59 µM]	2.2%
O=C1CC(c2ccc(F)cc2)c2c(c3ccccc3oc2=O)O1 (stereo unspecified)	-16.7%	35.5%	nt	-22.9%[59 µM]	-20.5%
O=C(Nc1ccon1)c1cccn(Cc2cccc([N+](=O)[O-])c2)c1=O	-1.2%	51.7%	nt	-5.1%[59 µM]	-23.1%
CCOC(=O)c1ccc(N=C(CC)c2c(O)n(C)c(=O)n(C)c2=O)cc1	-38.4%	0.8%	nt	?	?
COC(=O)C(O)(c1ccc(N(C)C(=O)c2cccs2)cc1)C(F)(F)F (stereo unspecified)	-8.5%	-1.3%	2.6%	-7.2%	22.4µM*
O=C1NC(=O)C(Sc2ccccc2[N+](=O)[O-])C(=O)N1	50.1µM*	?	nt	2.82µM*	28.2µM*
CC(C)(C)c1ccc(O)c(N=Cc2c(O)ccc3ccccc23)c1	39.8µM*	30.0%	-4.3%	8.91µM*	?
CCCc1cnc2c(c1SCC(=O)Nc1ccc([N+](=O)[O-])cc1)c(=O)n(C)c(=O)n2C	-15.7%	-4.6%	nt	12.6µM*	-24.4%
O=c1c2ccccc2nc(/C=C/c2ccccc2F)n1-c1cccc(O)c1	-19.8%	15.8%	nt	-17.9%[59 µM]	-19.0%
O=C(Nc1cccc2ncccc12)c1ccccc1Cl	?	2.1%	-8.3%	79.4µM*	-10.0%
O=C(O)c1cccc2nc3ccccc3nc12	-31.2%	41.5%	7.0%	39.8µM*	-8.8%
COc1ccc(-c2c3c(=O)n(C)c(=O)n(C)c3c3n2-c2ccccc2NC3c2ccccc2OC)cc1 (stereo unspecified)	-5.4%	28.2%	nt	?	-12.6%
Nn1c(COc2ccc(Cl)cc2)n[nH]c1=S	-13.7%	-8.1%	10.1%	1.78µM*	31.6µM*
CC1CCCCC1n1c(-c2cccnc2)n[nH]c1=S (stereo unspecified)	-5.6%	53.8%	7.5%	14.1µM*	7.08µM*
CSc1ncc(/C=C2/C(=O)NC(=O)N(c3ccc(C(C)C)cc3)C2=O)cn1	-11.9%	-15.1%	4.1%	7.94µM*	?
O=C(CNC(=O)c1ccccc1)NCC(=O)OCC(=O)c1ccc([N+](=O)[O-])cc1	-4.4%	36.3%	12.6%	8.91µM*	13.4%
SMILES	BAZ2B inh	HP1b chromo inh	L3MBTL1 block	G9a block	JMJD2A Tudor
CCOC(=O)CC(NC(=O)C(Cc1ccc(N(CCCl)CCCl)cc1)NC(C)=O)C(=O)OCC (stereo unspecified)	20µM*	?	-6.1%	nt	12.6µM*
CCCCCCCCCC[Si](C)(C)CCC(=O)NC(Cc1ccc(C)cc1)c1ccccc1 (stereo unspecified)	nt	nt	nt	43.0%[59 µM]	nt
CCOc1ccc(NC(=O)C2CCCN2C(=O)Oc2ccccc2)cc1 (stereo unspecified)	-21.7%	35.7%[57 µM]	nt	-9.2%	?
Clc1cccc(CNCCc2c[nH]c3ccccc23)c1	50.1µM*	?	nt	10.9%[2.33 µM]	7.08µM*
COC(=O)C1=C(c2ccc3ccccc3c2)C[C@@H]2CC[C@H]1N2C(=O)NCc1ccco1	50.1µM*	-15.6%	-25.3%	10.4%[0.501 µM]	?
O=C1NC(=O)C(=Cc2ccc(-c3ccc(F)cc3O)o2)C(=O)N1	56.2µM*	-16.3%	?	7.08µM*	?
CNc1ccc2oc(C[C@@H]3OC4(CC[C@@H]3C)O[C@H]([C@@H](C)C(=O)c3ccc[nH]3)[C@H](C)C[C@H]4C)nc2c1C(=O)O (stereo partly specified)	nt	nt	nt	15.8µM*	nt
Cc1ccc(NC(=O)Nc2ccc3nc(N4CCN(C)CC4)cc(C)c3c2)cc1F	3.3%[57.1 µM]	40.9%	nt	-31.0%[59 µM]	-13.9%
COc1cc(N)ccc1Cc1ccc(N)cc1OC	nt	-13.8%	-16.0%	-20.5%[59 µM]	79.4µM*
Fc1ccc(CNCCc2ccccc2)cc1	nt	?	11.7%	?	22.4µM*
O=c1[nH]c(=O)n(Cc2ccc(F)cc2)c(O)c1C=NCc1cccnc1	-8.9%	9.8%	-4.2%	5.0%	-18.2%
Cc1cccc(N2C(=O)/C(=C/c3ccc(CN(CCC#N)S(C)(=O)=O)o3)C(=O)NC2=S)c1	50.1µM*	?	nt	?	50.1µM*
Cc1cc(OCC(=O)N2CCN(CCc3ccncc3)CC2)cc(C)c1Cl	-8.9%	38.4%	nt	-2.4%[59 µM]	-7.9%
C=C1C/C(=C\C)C(=O)O[C@@H]2CCN3CC=C(COC(=O)[C@@]1(C)O)[C@H]23	nt	nt	nt	21.5%[21.5 µM]	nt
CCOC(=O)N1CCC(NC(=O)CCc2nc(C3=CCN(C)CC3)no2)CC1	79.4µM*	13.2%	-5.3%	?	-6.2%
O=C1C=CC(=O)C(Cl)=C1	nt	nt	nt	0.708µM*	nt
CCCCC1C(=O)NC(=S)NC1=O	-26.2%	nt	12.5%	4.47µM*	nt
Clc1ccc(C(c2ccc(Cl)cc2)n2cc[n+](CC(OCc3ccc(Cl)cc3Cl)c3ccc(Cl)cc3Cl)c2)cc1 (stereo unspecified)	-37.7%	0.3%	5.1%	17.8µM*!	50.1µM*
[O-]C1=N/[N+](=C/c2ccc(Cl)cc2)CC1	11.1%	25.5%	nt	8.91µM*	-10.3%
CCN(CC)C(=O)c1ccc(NC(=O)CCn2nc(-c3ccc(Cl)cc3)c3ccccc3c2=O)cc1	-37.7%	-11.7%	nt	-44.2%[59 µM]	-29.2%
O=C(Oc1ccccc1)N1CCC2(CC1)CCN(C(c1ccccc1)c1ccccc1)CC2	nt	nt	nt	3.9%[12.7 µM]	nt
O=C(Cc1ccccc1)c1ccccn1	nt	-19.9%	nt	nt	3.55µM*
CCOC(=O)c1c(C)n(CCN2CCN(C)CC2)c2ccc(OC)cc12	-33.8%	?	-2.1%	?	17.8µM*
CN1CCN(c2ccc(NC(=O)Oc3ccccc3)cc2)CC1	-1.1%	-0.7%	nt	3.55µM*	-22.6%
O=C1c2ccccc2C(=O)N1SC1CCCCC1	2.1%	-7.8%	3.2%	2µM*	?
